Compound activity deposited in PubChem BioAssay by Broad Institute.
Shown are actives, neighbours in structure and some others; about 6.7% of the full set was active somewhere.
Pf_Dd2_growth: P. falciparum Dd2 growth inhibitors, primary screen, SYBR Green fluorescence, single dose replicates | AID 1159554, 2015 | 94,000 compounds, 2.3% hits | activity change, % at 10 µM | 72 h; stronger effect = lower value; in the data active means activity change below about -80%; inconclusive means no clear call, values can overlap the other calls
T_cruzi_growth-1: T. cruzi intracellular proliferation inhibitors, primary screen, cell-based, beta-gal Tulahuen parasites, NIH3T3 host, luminescence; T. cruzi beta-gal in NIH3T3, GalScreen luminescence, 90 h; inhibition, % at 8.34 µM; 77,000 compounds, 5.9% hits;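 active means mean inhibition above about 93%, with at least 55% of replicates each passing it, limit read from the data, passing the limit was not always enough; inconclusive means only one of those two conditions holds; inactive means neither condition holds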
C_diff_HTS: C. difficile growth inhibitors, primary screen, HTS. 86,000 compounds, 0.25% hits. growth activity, negative = inhibition, % at 16 µg/mL (by protocol). Clostridium difficile clinical isolate growth, OD600, 24 h; stronger effect = lower value;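 active means mean growth activity at or below -80% and every replicate also at or below -80%; inconclusive means mean at or below -80% but some replicate above -80%; inactive means mean growth activity above -80%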;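 further: 0% = DMSO wells and -100% = levofloxacin 16 µg/mL wells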
T_cruzi_growth-2: T. cruzi intracellular proliferation inhibitors, confirmation, cell-based, NIH3T3 host, beta-gal parasite, luminescence, cherry-pick; 5,600 compounds, 72% hits; AID 651739, 2012; inhibition, % at 8.35 µM; T. cruzi beta-gal in NIH3T3, GalScreen luminescence, 90 h; shares compounds with T_cruzi_growth-1;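 active means mean replicate inhibition above about 95% and at least 55% of replicates individually reaching it, limit read from the data; inconclusive means only one of the two criteria is met; inactive means neither criterion is met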
T_cruzi_growth-3: inhibitors of intracellular T. cruzi replication, confirmation, NIH3T3 host cells, beta-gal parasites, cherry-pick, set 2 | shares compounds with T_cruzi_growth-1 | T. cruzi beta-gal in NIH3T3, GalScreen luminescence, 90 h | inhibition, % at 2.09 µM | 5,600 compounds, 21% hits | AID 651740, 2012;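 active means mean inhibition above about 95%, with at least 55% of replicates also reaching it, limit read from the data; inconclusive means meets just one of the two conditions; inactive means meets neither condition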;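 further: plate controls were neutral control median for no effect and positive control median for full effect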
NIH3T3_tox: cytotoxicity in mouse NIH/3T3 fibroblasts, confirmation, cytotoxicity control for T. cruzi proliferation inhibitor project, cell-based, cherry-pick, single point | 5,600 compounds, 14% hits | NIH/3T3 viability, CellTiter-Glo ATP luminescence, 90 h | AID 651742, 2012 | shares compounds with T_cruzi_growth-1 | cytotoxicity (signal decrease), % at 8.35 µM;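 active means mean signal decrease across replicates above about 35% based on untreated-well scatter, with enough replicates individually passing, limit read from the data; inconclusive means no rule stated though some were filed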;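 further: 0% = median of neutral control wells and 100% = median of positive control wells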
3T3_cytotox_2: NIH/3T3 fibroblast cytotoxicity, confirmation, cytotoxicity control, cell-based, cherry-pick, single point, set 2. 5,600 compounds, 56% hits. shares compounds with T_cruzi_growth-1. NIH/3T3 viability, CellTiter-Glo ATP luminescence, 90 h. inhibition, % at 24.9 µM;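 active means mean loss of cell viability signal at or above a set limit, and enough replicates individually reaching it; inconclusive means meets only the mean limit or only the replicate share; inactive means meets neither condition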;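 further: 0% = median of neutral control wells and 100% = median of positive control wells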
* = called active by the depositor; ? = inconclusive; . = not tested or not shown; + = active, no number.

SMILES Pf_Dd2_growth T_cruzi_growth-1 C_diff_HTS T_cruzi_growth-2 T_cruzi_growth-3 NIH3T3_tox 3T3_cytotox_2
C[C@H]1CN([C@@H](C)CO)C(=O)c2cccc(NC(=O)Nc3cccc4ccccc34)c2O[C@H]1CN(C)Cc1ccc(Oc2ccccc2)cc1 -47 72 . . . . .
C[C@@H]1CN([C@@H](C)CO)C(=O)c2cc(C3=CCCC3)cnc2O[C@H]1CN(C)Cc1ccc(C(=O)O)cc1 39 -233 0 . . . .
CC(C)CC#Cc1ccc2c(c1)O[C@H](CN(C)C(=O)Cc1ccccn1)[C@@H](C)CN([C@@H](C)CO)S2(=O)=O -49 53 -12 . . . .
C[C@H](CO)N1C[C@H](C)[C@@H](CN(C)C(=O)c2ccc(F)cc2)Oc2cc(-c3cccc(C#N)c3)ccc2S1(=O)=O -51 48 -7 . . . .
C[C@@H]1CN([C@@H](C)CO)C(=O)c2cc(NC(=O)Nc3cccc4ccccc34)ccc2O[C@@H]1CN(C)Cc1ccc2c(c1)OCO2 -36 14 19 . . . .
Cc1noc(C)c1NC(=O)N(C)C[C@H]1Oc2c(NS(=O)(=O)c3c(C)noc3C)cccc2C(=O)N([C@H](C)CO)C[C@H]1C 12 104* 5 82 24 1 -2
C[C@@H]1CCCCO[C@@H](CN(C)C(=O)c2ccccc2)[C@@H](C)CN([C@@H](C)CO)C(=O)c2cc(NC(=O)Nc3cccc4ccccc34)ccc2O1 -14 22 -3 . . . .
C[C@H]1CCCCO[C@H](CN(C)C(=O)Nc2ccc(C(F)(F)F)cc2)[C@@H](C)CN([C@@H](C)CO)C(=O)c2cc(NC(=O)Nc3ccc(C(F)(F)F)cc3)ccc2O1 -78 118* 2 109* 107* 5 13
COc1ccc(S(=O)(=O)Nc2ccc3c(c2)C(=O)N([C@H](C)CO)C[C@H](C)[C@@H](CN(C)S(=O)(=O)c2ccc(OC)cc2)OCCCC[C@@H](C)O3)cc1 -20 53 -5 . . . .
CCCC#Cc1ccc2c(c1)O[C@@H](CN(C)C(=O)C1CCC1)[C@H](C)CN([C@H](C)CO)S2(=O)=O -41 87 -8 . . . .
COc1ccc2c3c([nH]c2c1)[C@H](CO)NCC31CCN(C(=O)C2CCOCC2)CC1 46 . 2 . . . .
CO[C@@H]1CN(C)C(=O)c2cc(NC(C)=O)ccc2OC[C@H](C)N(Cc2ccncc2)C[C@H]1C -31 -30 . . . . .
COc1cccc(NC(=O)N2[C@@H](CO)[C@H](c3ccccc3)[C@@H]2CNC(C)C)c1 -69 102* -2 101* 42 -18 -13
O=S(=O)(c1ccccc1)N1C[C@H]2[C@@H](c3ccccc31)[C@@H](CO)N2Cc1ccc2c(c1)OCO2 -47 101* -5 101* 44 18 16
CC(C)NC(=O)Nc1ccc2c(c1)C(=O)N([C@H](C)CO)C[C@H](C)[C@@H](CN(C)Cc1ccc(Cl)c(Cl)c1)OCCCC[C@H](C)O2 . . 11 . . . .
CC(C)C#Cc1ccc2c(c1)O[C@@H](CN(C)C(=O)C1CCCCC1)[C@@H](C)CN([C@H](C)CO)S2(=O)=O -29 80 9 . . . .
Cc1noc(C)c1S(=O)(=O)N(C)C[C@@H]1OCCCC[C@H](C)Oc2ccc(NC(=O)Nc3cccc4ccccc34)cc2C(=O)N([C@H](C)CO)C[C@@H]1C -20 109* -3 98* -37 74* 77*
CC(C)CC#Cc1ccc2c(c1)O[C@H](CN(C)C(=O)Cc1ccccc1)[C@H](C)CN([C@H](C)CO)S2(=O)=O -46 125* 22 94 74 -13 106*
O=C(C[C@H]1CC[C@@H]2[C@H](COC[C@H](O)CN2Cc2cccc(C(F)(F)F)c2)O1)NCc1ccc(Cl)cc1 -1 144* 74 103* 7 13 99*
C[C@@H]1CN([C@H](C)CO)C(=O)c2cccc(NS(=O)(=O)c3ccc(F)cc3)c2O[C@H]1CN(C)Cc1ccc(C(=O)Nc2ccccc2N)cc1 -68 . 10 . . . .
C[C@H](CO)N1C[C@H](C)[C@H](CN(C)C(=O)Nc2ccccc2)OCCCC[C@H](C)Oc2ccc(NS(=O)(=O)c3ccccc3)cc2C1=O 17 . . . . . .
O=C(C[C@@H]1CC[C@H]2[C@@H](COC[C@@H](O)CN2Cc2ccccc2F)O1)N[C@H]1CCN(Cc2ccccc2)C1 -29 32 . . . . .
C[C@@H]1CN([C@@H](C)CO)C(=O)c2cc(NC(=O)C3CCCCC3)ccc2O[C@@H]1CN(C)Cc1ccc(-c2ccccc2)cc1 3 ? . 104* 83 24 80*
CCCN1C[C@H](C)[C@@H](OC)CN(C)C(=O)c2cc(NC(=O)Nc3ccccc3F)ccc2OC[C@@H]1C -71 49 . . . . .
CC(C)C#Cc1ccc([C@H]2[C@@H](CO)N(C(=O)C3CCC3)[C@H]2C#N)cc1 26 37 4 . . . .
SMILES Pf_Dd2_growth T_cruzi_growth-1 C_diff_HTS T_cruzi_growth-2 T_cruzi_growth-3 NIH3T3_tox 3T3_cytotox_2
COc1ccccc1-c1ccc2c(c1)O[C@H](CN(C)S(=O)(=O)c1ccc(C)cc1)[C@H](C)CN([C@H](C)CO)S2(=O)=O -39 120* 19 100* ? 18 53*
C[C@@H]1CN([C@H](C)CO)C(=O)c2cccc(NC(=O)Nc3cccc4ccccc34)c2O[C@H]1CN(C)C(=O)Nc1ccc(C(F)(F)F)cc1 -43 42 63 . . . .
COc1ccc(-c2ccc3c(c2)O[C@H](CN(C)C(=O)Nc2ccccc2F)[C@H](C)CN([C@H](C)CO)S3(=O)=O)cc1 -30 84 -4 . . . .
C[C@@H]1CN([C@@H](C)CO)C(=O)c2cc(NC(=O)Nc3ccc4c(c3)OCO4)ccc2O[C@@H](C)CCCCO[C@H]1CN(C)C(=O)Nc1cccc2ccccc12 -42 23 10 . . . .
O=C(C[C@H]1CC[C@@H]2[C@H](COC[C@@H](O)CN2S(=O)(=O)c2ccc(F)cc2)O1)NCCN1CCCCC1 -28 114* . 16 -28 -10 -19
C[C@H]1CN([C@@H](C)CO)S(=O)(=O)c2ccc(/C=C/c3ccccc3)cc2O[C@H]1CN(C)C(=O)c1ccc2c(c1)OCO2 -72 ? 11 103* 93 33 ?
C[C@@H]1CN([C@@H](C)CO)C(=O)c2cc(NC(=O)Nc3ccc4c(c3)OCO4)ccc2O[C@@H](C)CCCCO[C@H]1CN(C)Cc1ccc(Cl)c(Cl)c1 -59 69 5 . . . .
C[C@H]1CCCCO[C@H](CN(C)C(=O)C2CCCCC2)[C@@H](C)CN([C@@H](C)CO)C(=O)c2cc(NC(=O)Nc3ccc4c(c3)OCO4)ccc2O1 -56 ? -4 . . . .
C[C@H]1CN([C@@H](C)CO)S(=O)(=O)c2ccc(C#CCN(C)C)cc2O[C@H]1CN(C)Cc1ccccc1 -43 ? 1 105* 64 22 39*
